High-throughput results as filed in PubChem BioAssay.
A selection: hits, their analogues and other compounds. The true share with any hit is near 2.9%.
IP6K1 inh = blocks human inositol hexakisphosphate kinase 1. AID 1645851. IP6K1 kinase, ADP-Glo luminescence, 2 h; active compounds read low. Q92551. 0.81% of 140,000 active. activity change, % (series mostly up to about 58 µM); in the data active = activity change below about -25%
Target sequence (Q92551 whole entry, looked up): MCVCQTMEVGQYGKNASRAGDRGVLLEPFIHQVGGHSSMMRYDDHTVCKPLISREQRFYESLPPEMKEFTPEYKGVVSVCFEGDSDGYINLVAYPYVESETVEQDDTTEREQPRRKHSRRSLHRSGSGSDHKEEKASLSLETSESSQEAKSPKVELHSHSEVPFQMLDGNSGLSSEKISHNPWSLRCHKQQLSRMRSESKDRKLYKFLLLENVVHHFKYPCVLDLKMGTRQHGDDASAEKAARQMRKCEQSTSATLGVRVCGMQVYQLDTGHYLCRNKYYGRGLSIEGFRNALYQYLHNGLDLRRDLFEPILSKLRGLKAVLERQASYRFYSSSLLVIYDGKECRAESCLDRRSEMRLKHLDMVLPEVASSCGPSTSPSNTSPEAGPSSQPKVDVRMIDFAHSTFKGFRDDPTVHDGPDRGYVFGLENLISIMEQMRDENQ
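ADP-Glo luminescence measures ADP made by human IP6K1 during a 2 h RT reaction with ATP/IP6 (mix at 1.3 mM/130 uM); top library doses 57.5 and 19.1 uM final.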
KDM5B inhibitor = inhibitors of human KDM5B histone demethylase; Q9UGL1; KDM5B demethylase, FDH-coupled NADH fluorescence (FDH is formaldehyde dehydrogenase); Potency, µM (highest dose often 57.7 µM), most hits filed as inhibitors; 2.6% of 220,000 active; AID 1347165; also: nearly all actives have a fitted effect of over 70% in size
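Inhibition is measured as reduced NADH fluorescence generation from FDH coupling to formaldehyde release. Truncated KDM5BΔAP at 200 nM final acts on H3K4me3 peptide (12.5 µM in substrate mix) in pH 7.5 HEPES buffer with Tween-20, 30 min, room temperature.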
SNCA viab count = cell viability loss counter-screen; HEK-293-SNCA-luc viability, GF-AFC fluorescence, 24 h; Potency, µM (highest dose often 57.1 µM), hits mostly cytotoxic; 0.12% of 150,000 active; AID 1671193; also: nearly all actives have a fitted effect of over 30% in size
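HEK-293-SNCA-luc cells (1500/well) plated 24 h, then exposed 24 h to a dilution series; GF-AFC added 30 min at 37C, fluorescence 405/540 nm; normalised to medium-only and DMSO wells, Hill fit.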
SNCA expr inhib = inhibitors of alpha-synuclein (SNCA) gene expression | HEK-293 SNCA-luciferase knock-in, luminescence, 24 h | Potency, µM (doses to about 57.2 µM), actives largely listed as inhibitors | 0.17% of 140,000 active; also: nearly all actives have a fitted effect of over 45% in size
Hits are given with their value; – = inactive; ? = inconclusive; · = not tested or not shown; [ ] = dose if it differs, or a comment. Unless noted, calls follow the shape of the dose curve; as a rule, active = well fitted curve in the direction sought with a large enough effect; inconclusive = small, poorly fitted or top-dose-only effect, or another doubt; inactive = no such curve, though single readings can be large; an effect the other way counts as inactive or inconclusive.

SMILES	IP6K1 inh	KDM5B inhibitor	SNCA viab count	SNCA expr inhib
CN(C)CCNC(=O)c1ccc(-c2ccc(N3CCCCCC3)nc2)cc1	–	25µM	–	–
O=S(=O)(Nc1nc2ccccc2nc1N1CCCCCC1)c1ccc2c(c1)OCCO2	·	–	·	·
C=CCN(Cc1cnc(-c2cccc(C)c2)nc1)Cc1ccccn1	–	22µM	–	?
CC(C)NC(=O)C1CCCN(c2nc3ncccc3o2)C1 (stereo not drawn)	–	20µM	–	–
CN1CCN(c2cc(=O)c3ccnc(Nc4ccccn4)c3o2)CC1	–	?	–	–
COc1ccccc1-c1onc(C)c1C(=O)NCc1ccccc1C	–	?	–	–
CCN(C)C(=O)C(C)N1CCc2onc(C(c3ccccc3)c3ccccc3)c2C1 (stereo not drawn)	–	–	–	–
COCc1cc(NCCSCc2ccccc2C)ncn1	–	–	–	–
CSc1ccc(-c2ccc3c(c2)C(=O)N2CCN(C(=O)C4CCCCC4)C[C@@H]2C(=O)N3)cc1	–	28µM	–	–
CC1CCc2c(sc(/N=C/c3ccc(C(C)(C)C)cc3)c2C#N)C1 (stereo not drawn)	·	–	·	·
COc1ccc(NC(=O)c2cc3c(N4CCSCC4)nc(C)cn3n2)cc1F	–	28µM	–	–
CN1CCCN(S(=O)(=O)c2ccc(C(F)(F)F)cc2)c2ccccc21	–	14µM	–	–
CN(Cc1ccccc1)C(=O)c1cc(-c2ccncc2)nc2ccccc12	·	–	·	·
COCCNC(=O)c1c(C)sc2ccn(Cc3ccc(F)cc3)c(=O)c12	–	–	–	–
CCN1CCN(C(=O)c2ccc(-c3nnc4ccc(NC(=O)C5CC5)cn34)cc2)CC1	–	28µM	–	–
COc1cccc(CN2CC3(CCN(C)C3)c3cc(C(=O)NC4CCCCC4)ccc32)c1 (stereo not drawn)	–	35µM	–	?
O=C(NCc1ccc(C(=O)N2CCCC2)cc1)C1CCCCC1	·	–	·	·
CCn1c(=O)c2cc(C(=O)N(C)c3ccccc3C)sc2c2ccccc21	·	–	·	·
Cc1ccc(CNC(=O)c2ccc(-c3ccc(N4CCSCC4)nc3)cc2)o1	–	–	?	–
N#Cc1cccc(-c2cn3c(n2)N(C(=O)c2ccoc2)CCC3)c1	–	25µM	–	–
CCN(CC)c1cc(CCC(=O)Nc2ccc(OC)c(OC)c2)ccn1	–	?	–	–
COc1ccc(-c2ccnc(-c3nnc(C)n3Cc3ccccc3)c2)cc1OC	–	35µM	–	–
O=C(c1ccc(F)cc1)N1CCc2nc(C3CC3)nc(-c3ccc(O)cc3)c2CC1	–	–	–	–
COc1ncccc1-c1cc2c(nc1-c1ccccc1)nc(C(=O)NCCN(C)C)n2C	–	16µM	?	–
Cc1ccc2c(C(=O)NCc3cccc(Cl)c3)cc(NC(=O)C(C)C)cc2n1	–	25µM	–	–
SMILES	IP6K1 inh	KDM5B inhibitor	SNCA viab count	SNCA expr inhib
CC(=O)N1CCC(N2CC[C@@H](CO)N(C)c3ncccc3C2)CC1	–	35µM	–	–
OC(CNCCc1c[nH]c2ccccc12)Cn1c2ccccc2c2ccccc21 (stereo not drawn)	–	·	?	·
COC(=O)CNC(=O)c1nc(-c2cc(Cl)cc(Cl)c2)c2ccccn12	–	25µM	–	–
CNc1ccc(OC2CCN(C(=O)CCc3nc4ccccc4[nH]3)C2)nc1 (stereo not drawn)	–	28µM	–	–
O=C(NC1CCCC1)NC1CCN(c2nc3ncccc3o2)CC1	–	35µM	–	–
CCNC(=O)N1CCC(OC2CCN(Cc3ccccc3)CC2)CC1	–	–	–	–
COc1ccc(-c2cc(C(=O)NCc3cccnc3)c3c(c2)N(C)CCO3)cn1	–	?	–	–
COc1ccc(-c2nc(-c3nnn4c3COC(c3ccc(Cl)cc3)C4)no2)cc1OC (stereo not drawn)	–	28µM	–	–
CN1CCN(c2ncnc3ccc(-c4ccc(C(=O)N(C)C)cc4)cc23)CC1	·	·	–	–
Cc1cc2c(-c3ccccc3)nc(-c3c(C)noc3C)cc2[nH]1	–	–	–	–
COc1cc(F)ccc1-c1ccnc2nc(CC(C)C)nn12	–	28µM	–	–
CCC(=O)Nc1cccc(NC(=O)c2ccc(C)cc2)c1C	·	–	·	·
COc1ccc(C(C)=O)cc1CN1CCCC(C)C1 (stereo not drawn)	·	–	·	·
O=C(NCCc1ccc(Cl)cc1)c1nc(-c2ccc(Cl)cc2Cl)c2cnccn12	–	56µM	–	–
O=C(NCCc1ccccn1)c1ccc(-c2nnc3ccc(NC(=O)C4CCC4)cn23)cc1	–	?	–	–
Cc1ccc(Nc2ncnc3c2nc2n3CCCC2)cc1F	–	–	–	–
CC(C)NC(=O)c1nc(-c2cccc(F)c2)c2cnccn12	–	32µM	?	–
COc1ccc(-c2cc3nc4c(c(=O)n3[nH]2)CN(C(=O)Cc2ccccc2)CC4)cc1	–	28µM	–	–
CCOc1ccc(NC(=O)c2c(NCc3cc(OC)c(OC)cc3OC)sc3c2CCCC3)cc1	-30	?	–	–
Cc1ccc(C)c(S(=O)(=O)N2CCN(Cc3cccc4cccnc34)CC2)c1	·	–	·	·
COc1ccc(-c2ccnc3nc(Cc4ccc(F)cc4)nn23)c(F)c1	–	25µM	–	–
O=C(NC1CC1)c1nc(-c2cccnc2)c2ccccn12	–	89µM	–	–
CC(CCc1ccccc1)NC(=O)c1cc(Cl)ccn1 (stereo not drawn)	·	–	·	·
O=C1Nc2ccc(-c3ccc4c(c3)OCO4)cc2C(=O)N2CCN(C(=O)C3CCCC3)C[C@@H]12	–	22µM	–	–
CCN1CCN(Cc2nc3c(c(=O)n(C)c(=O)n3C)n2Cc2ccc(F)cc2)CC1	·	–	·	·
SMILES	IP6K1 inh	KDM5B inhibitor	SNCA viab count	SNCA expr inhib
Cn1cnc2c1c(=O)n(CCCOc1ccccc1C#N)c(=O)n2C	·	–	·	·
CN1CCCN(S(=O)(=O)c2cccc(Br)c2)c2ccccc21	–	14µM	–	?
CN1CCN(c2cc(=O)c3ccnc(-c4cccc(CO)c4)c3o2)CC1	–	28.2µM	–	–
O=C1CCCc2c1cc(C(=O)NC1CCCC1)c(=O)n2-c1ccc(C(F)(F)F)cc1	·	–	·	·
Cc1cc(C)c2oc(=O)cc(CN3CCN(c4ccccn4)CC3)c2c1	·	–	·	·
CSc1cccc(NC(=O)c2cc3c(N4CCSCC4)nc(C)cn3n2)c1	–	25µM	–	–
CC(C)(C)NC(=O)N1CC(c2noc(C3CCCN3CC3CC3)n2)C1 (stereo not drawn)	–	–	–[12.5 µM]	–
Cc1cccc(NC(=O)Cn2ccn3nc(-c4ccccc4)c(CO)c3c2=O)c1	–	?	–	–
CNC(C)c1ccncc1 (stereo not drawn)	–	16µM	–	–
CCc1ccc(N2CC(c3noc(-c4ccccn4)n3)CC2=O)cc1 (stereo not drawn)	–	–	–	–
